Reference: the supplement of paper PMC9694430

How the values were obtained:
Test in all cases: thermal shift delta Tm vs DMSO control; higher = stronger stabilization (binding)
Conditions in all cases: 12.5 µM; protein concentration 2 µM
LOC_OS02G45750-cb003 = test system: LOC_OS02G45750-cb003
How it was run: (§1)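 Rice kinase domain constructs, made in E. coli and purified, were placed in 96-well plates at 2 μM in 19.5 μl of 100 mM potassium phosphate pH 7.5, 150 mM NaCl, 10% glycerol and 5 × SYPRO Orange, with compound in DMSO. A temperature ramp from 25°C to 95°C at 0.05°C/s was used for differential scanning fluorimetry. The melting temperature shift is a triplicate mean compared with DMSO-only protein, derived from Boltzmann fits.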

LOC_OS02G54510-cb004 = test system: LOC_OS02G54510-cb004
How it was run: as §1

LOC_OS03G04050-cb001 = test system: LOC_OS03G04050-cb001
How it was run: as §1

LOC_OS03G12390-cb001 = test system: LOC_OS03G12390-cb001
How it was run: as §1

LOC_OS03G27990-cb004 = test system: LOC_OS03G27990-cb004
How it was run: as §1

LOC_OS03G50450-cb001 = test system: LOC_OS03G50450-cb001
How it was run: as §1

LOC_OS03G50810-cb003 = test system: LOC_OS03G50810-cb003
How it was run: as §1

LOC_OS04G35114-cb001 = test system: LOC_OS04G35114-cb001
How it was run: as §1

LOC_OS04G38480-cb003 = test system: T1, LOC_OS04G38480-cb003
T1 sequence (whole entry): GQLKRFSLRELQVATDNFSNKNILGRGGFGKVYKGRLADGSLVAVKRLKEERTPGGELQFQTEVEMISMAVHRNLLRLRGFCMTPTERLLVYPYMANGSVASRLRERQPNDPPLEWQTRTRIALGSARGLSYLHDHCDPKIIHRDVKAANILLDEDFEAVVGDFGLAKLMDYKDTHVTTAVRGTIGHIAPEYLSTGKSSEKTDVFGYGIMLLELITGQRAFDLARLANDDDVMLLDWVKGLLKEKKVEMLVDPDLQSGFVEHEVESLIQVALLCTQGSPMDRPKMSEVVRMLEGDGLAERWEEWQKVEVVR
How it was run: as §1

LOC_OS04G41100-cb001 = test system: T2, LOC_OS04G41100-cb001
T2 sequence (whole entry): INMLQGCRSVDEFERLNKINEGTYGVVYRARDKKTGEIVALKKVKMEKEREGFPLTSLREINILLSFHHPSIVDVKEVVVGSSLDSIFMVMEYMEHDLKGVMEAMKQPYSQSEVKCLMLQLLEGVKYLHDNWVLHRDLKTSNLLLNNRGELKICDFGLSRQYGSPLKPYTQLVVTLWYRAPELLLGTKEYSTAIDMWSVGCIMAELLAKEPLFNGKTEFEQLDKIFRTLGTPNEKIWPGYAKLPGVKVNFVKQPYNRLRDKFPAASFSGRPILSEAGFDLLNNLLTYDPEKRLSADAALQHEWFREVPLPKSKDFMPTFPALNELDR
How it was run: as §1
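Also: purified Escherichia coli-expressed rice kinase domain construct.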

Row | SMILES | thermal shift delta Tm (LOC_OS02G45750-cb003) [°C] | thermal shift delta Tm (LOC_OS02G54510-cb004) [°C] | thermal shift delta Tm (LOC_OS03G04050-cb001) [°C] | thermal shift delta Tm (LOC_OS03G12390-cb001) [°C] | thermal shift delta Tm (LOC_OS03G27990-cb004) [°C] | thermal shift delta Tm (LOC_OS03G50450-cb001) [°C] | thermal shift delta Tm (LOC_OS03G50810-cb003) [°C] | thermal shift delta Tm (LOC_OS04G35114-cb001) [°C] | thermal shift delta Tm (LOC_OS04G38480-cb003) [°C] | thermal shift delta Tm (LOC_OS04G41100-cb001) [°C]
1 | COc1ccc(/C=C/C(=O)C2(C(=O)/C=C/c3ccc(OC)c(OC)c3)CCCCC2)cc1OC | 1.45 | 0.31 | 0.85 | -0.65 | 0.61 | 0.8 | -0.01 | 0.96 | 0.14 | 0.5
2 | Cn1cc(-c2ccc(F)c(C(F)(F)F)c2)nc1C1CCN(c2ncnc3[nH]ncc23)CC1 | 0.33 | 0.45 | 0.47 | -0.18 | 0.44 | 0.81 | 0.37 | 0.97 | 0.91 | 0.15
3 | CN1CC(O)C2=C/C(=N/NC(N)=O)C(=O)C=C21 (stereo not given) [Carbazochrome] | 0.38 | 0.29 | 0.65 | 0.05 | 0.64 | 0.96 | 0.41 | -0.02 | 0.38 | 0.2
4 | Cc1nc2ccc(-n3ncc(C(=O)c4cc5ccccc5[nH]4)c3N)cc2[nH]1 | 2.94 | 4.14 | 0.05 | 1.25 | 0.29 | -0.16 | 0.75 | 3.8 | 0.93 | -0.16
5 | CCN(C)S(=O)(=O)Nc1ccc(F)c(C(=O)c2c[nH]c3ncc(-c4cnc(C5CC5)nc4)cc23)c1F | 3.15 | 0.87 | 0.3 | 0.5 | 0.47 | 0.08 | 0.44 | 2.53 | 0.81 | 0.37
6 | CC(C)(C)S(=O)(=O)c1ccc2nccc(Nc3n[nH]c4ccc(F)cc34)c2c1 | 0.81 | 0.59 | 0.15 | 0.75 | 0.12 | -0.21 | 0.11 | 3.68 | 0.32 | 0.12
7 | Cn1ncc(Cl)c1-c1cc(C(=O)N[C@H](CN)Cc2cccc(F)c2)sc1Cl | 0.37 | -0.08 | 0.33 | 0 | 0.16 | 0.15 | -0.04 | 0.42 | 0.52 | 0.2
8 | CCc1nc(-c2cccc(C)c2)c(-c2ccnc(NC(=O)c3ccccc3)c2)s1 | 0.74 | -0.41 | 0.27 | 0.6 | 0.28 | 0.06 | 0.03 | 1.27 | 0.74 | 0.61
9 | Cc1nc(N)sc1-c1ccnc(Nc2ccc(N3CCOCC3)cc2)n1 | 3.37 | 1.11 | 0.62 | 3.79 | 1.2 | 1.67 | 2.84 | 5.04 | 2.31 | 1.72
10 | Cc1cc2c(F)c(Oc3ncnn4cc(OC[C@@H](C)O)c(C)c34)ccc2[nH]1 | 1.84 | -0.24 | 0.46 | -0.04 | 1.01 | 0.21 | 0.22 | 5.26 | 1.05 | 0.62
11 | C=CC(=O)Nc1ccc(CN2C(=O)N(c3cc(OC)cc(OC)c3)Cc3cnc(Nc4ccc(N5CCN(C)CC5)cc4)nc32)cc1 | 1.47 | 1.08 | 0.74 | 0.1 | 0.49 | 0.33 | 0.75 | 1.29 | 2.8 | 0.83
12 | CN(C)C/C=C/C(=O)Nc1cc2c(Nc3ccc(F)c(Cl)c3)ncnc2cc1O[C@H]1CCOC1 [Afatinib (BIBW2992)] | 0.69 | -0.42 | 0.26 | 1.35 | 0.99 | 0.05 | 0.86 | 4.16 | 0.66 | 0.51
13 | O=C(/C=C/c1ccc(O)c(O)c1)c1ccc(O)cc1O [Butein] | 2.94 | 0.39 | 1.9 | 3.8 | 1.75 | 2.26 | 2.72 | 3.66 | 3.43 | 2.09
14 | COc1cc2ncnc(Nc3cccc(Cl)c3F)c2cc1OC(=O)N1CCN(C)C[C@H]1C | 1.31 | 0.53 | 0.43 | 0.01 | 0.33 | 0.9 | 0.48 | 3.07 | 1.2 | 0.24
15 | COc1cc2ncnc(Nc3cccc(Cl)c3)c2cc1OC [AG-1478 (Tyrphostin AG-1478)] | 4.64 | 0.2 | 0.25 | 2.86 | 0.56 | 0.38 | 2.25 | 6.57 | 2.27 | 0.04
16 | CC1(COc2ccc3c(c2)ncn3-c2ccc3cccc(N4CCC(N)CC4)c3n2)COC1 | 16.4 | 0.52 | 0.13 | 1.74 | 7.81 | 0.06 | 8.62 | 9.74 | 3.29 | 0.23
17 | CC(C)(C)c1nc(-c2ccc(NC(=O)Nc3cccc(C(F)(F)F)c3)c3ccccc23)c2c(N)nccn12 [kira6] | 2.31 | 9.87 | 0.01 | 2.25 | 7.11 | 0.7 | 4.91 | 3.47 | 1.58 | -0.01
18 | O=C(NCc1ccccc1)c1csc(Nc2ccncn2)n1 [Thiazovivin] | 0.91 | 0.46 | 0.67 | 1.49 | 0.04 | 0.18 | 0.53 | 1.56 | 0.41 | 0.67
19 | CC(C)(CCCCCC(O)CCCCCC(C)(C)C(=O)O)C(=O)O | 0.72 | 0.34 | 0.51 | -0.22 | 0.25 | 0.67 | 0.41 | 0.9 | 2.27 | 0.2
